Screening data (PubChem)
An excerpt weighted towards active compounds, which were near 2.4% of everything screened.
Hck Nef HTS: inhibitors of Nef-activated human Hck kinase, primary screen, biochemical, Z-Lyte FRET, 384-well, Hck-YEEI; 0.68% of 220,000 active; AID 463187, 2010; Tyrosine-protein kinase HCK (Homo sapiens), P08631; Recombinant Hck-YEEI plus Nef, Z-Lyte FRET kinase assay; inhibition, % at 20 µM;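 active = Hck-Nef kinase inhibition above about 50%, limit read from the data; inactive = inhibition below that limit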;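 also: 0% = DMSO with Hck plus Nef and 100% = Hck alone without Nef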
EP2 modulator: EP2 receptor modulators, cAMP readout, primary screen, cell-based, HTRF cAMP, PGE2 stimulation; EP2-expressing cells, cAMP HTRF FRET, PGE2 co-stimulation; induction, % at 25 µM; 0.83% of 260,000 active; Prostaglandin E2 receptor EP2 subtype (Homo sapiens), P43116;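 active = compounds whose cAMP rise, as percent of the full-agonist control response, exceeds 60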;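 also: rat C6 glioma line stably carrying human EP2 under a CMV promoter; the protocol text gives 20 µM as final concentration; 100% = response of wells given 1 µM PGE2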
Arbovirus inh: antivirals against arbovirus infection, primary screen, cell-based, full library, 10K replicate subset. 0.37% of 200,000 active. AID 1251, 2008. inhibition, % at 10 µM. arbovirus infection cell-based antiviral screen; in the data active = inhibition above about 30%
EP2 antag: human EP2 receptor antagonists, primary screen, TR-FRET cAMP, C6 glioma cells | AID 1422, 2008 | 0.52% of 260,000 active | inhibition, % at 25 µM | Prostaglandin E2 receptor EP2 subtype (Homo sapiens), P43116 | C6 glioma cells expressing human EP2; cells stimulated with saturating PGE2;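 active = percent inhibition above 40 after rounding to a whole number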;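 also: rat C6 glioma host cells with rolipram phosphodiesterase inhibitor present; the protocol text gives 20 µM as final concentration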
p97 inhibitor: inhibitors of human p97 ATPase, primary screen, biochemical | AID 1481, 2009 | recombinant p97 ATPase, Kinase-Glo ATP luminescence, 3 h | Transitional endoplasmic reticulum ATPase (Homo sapiens), P55072 | inhibition, % at 8 µM | 0.42% of 220,000 active; in the data active = inhibition above about 15%;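 also: 0% = DMSO vehicle and 100% = wells lacking enzyme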
Target sequence (P55072 whole entry, looked up): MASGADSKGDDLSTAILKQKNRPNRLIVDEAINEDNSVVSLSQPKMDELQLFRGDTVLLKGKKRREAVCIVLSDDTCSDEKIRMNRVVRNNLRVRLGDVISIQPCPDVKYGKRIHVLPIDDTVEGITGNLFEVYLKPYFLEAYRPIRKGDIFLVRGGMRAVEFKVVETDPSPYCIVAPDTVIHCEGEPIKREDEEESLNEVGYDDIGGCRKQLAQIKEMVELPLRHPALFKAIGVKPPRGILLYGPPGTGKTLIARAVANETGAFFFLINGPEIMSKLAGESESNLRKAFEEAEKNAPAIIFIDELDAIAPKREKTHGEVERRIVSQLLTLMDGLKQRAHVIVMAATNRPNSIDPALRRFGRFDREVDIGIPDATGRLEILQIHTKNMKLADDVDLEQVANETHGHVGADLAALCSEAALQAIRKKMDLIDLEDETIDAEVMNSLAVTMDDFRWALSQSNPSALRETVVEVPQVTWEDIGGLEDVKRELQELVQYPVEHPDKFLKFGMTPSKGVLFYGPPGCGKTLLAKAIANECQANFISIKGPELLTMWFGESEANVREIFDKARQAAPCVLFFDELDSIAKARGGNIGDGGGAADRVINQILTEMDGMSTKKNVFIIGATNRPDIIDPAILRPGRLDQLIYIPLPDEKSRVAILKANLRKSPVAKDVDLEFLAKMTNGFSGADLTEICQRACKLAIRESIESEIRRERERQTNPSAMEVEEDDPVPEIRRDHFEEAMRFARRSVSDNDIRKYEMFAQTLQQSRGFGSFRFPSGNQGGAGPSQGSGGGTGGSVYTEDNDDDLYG
EP2 cAMP induct: cAMP induction in EP2, EP4, beta2-AR and parental cells, confirmation, counter-screen for EP2 modulator project, cell-based, five parallel assays, C6 glioma, HEK293; shares compounds with EP2 modulator; cAMP HTRF induction; plus low (about EC15) PGE2 agonist; calls only at 20 µM (by protocol); 47% of 1,300 active;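 active = cAMP induction above 50% in the main assay while under 30% in all four parallel counter assays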;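 also: rat C6 glioma cells stably expressing human EP2 receptor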
p97 confirm: p97 ATPase inhibitors, retest, confirmation, biochemical. shares compounds with p97 inhibitor. recombinant p97 ATPase, Kinase-Glo ATP luminescence. inhibition, % at 8 µM. 44% of 760 active;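 active = percent inhibition of p97 ATPase above a set limit, the primary screen's mean plus 3 SD, cut at about 15% in these data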;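 also: 0% = DMSO wells and 100% = wells lacking p97 protein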
Hck Nef conf: retest of Hck:Nef kinase inhibitor hits, confirmation, biochemical, Z-Lyte FRET, 384-well, p-Tyr peptide counterscreen; 28% of 1,300 active; AID 463188, 2010; shares compounds with Hck Nef HTS; Recombinant Hck-YEEI:Nef, Z-Lyte FRET kinase assay; calls only at 10 µM;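 active = average inhibition of at least 50%, with Z-scores no higher than 3 in both the phospho-tyrosine peptide and fluorescence counterscreens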
* hit, by the source's call; i = inactive; . = no result shown; + = active, no number; ! = not active in a repeat.

SMILES	Hck Nef HTS	EP2 modulator	Arbovirus inh	EP2 antag	p97 inhibitor	p97 confirm	others
CC(C)c1nc2c([nH]1)c(=O)n(C)c(=O)n2C	2	1	.	13	-1	.
CSc1ccccc1NC(=O)c1cc(-c2cccnc2)nc2ccc(Br)cc12	57*	26	0	15	2	.	Hck Nef conf=i
Cn1c(=O)c2c(nc(CN3CCN(c4ccccc4)CC3)n2Cc2ccccc2Cl)n(C)c1=O	0	58	-4	6	1	.	EP2 cAMP induct=i
O=C1N=C2CCCCC2C(c2ccccc2)N1 (stereo unspecified)	.	-1	.	9	.	.
Cc1noc(C)c1CSc1nc2sc(C)c(C)c2c(=O)n1-c1ccccc1	0	29	-11	21	-5	.
NC(=S)n1[nH]c(-c2ccc([N+](=O)[O-])cc2)c(N=Nc2cccc([N+](=O)[O-])c2)c1=O	76*	-45	-4	9	3	.	Hck Nef conf=+
COc1ccc(Br)cc1CN(C)CC(=O)Nc1cccc(S(N)(=O)=O)c1	20	-18	-12	4	-4	.
C=CCn1c(SCC(=O)Nc2sccc2C#N)nc2sc(C)c(C)c2c1=O	63*	1	-7	17	0	.	Hck Nef conf=+
Cn1nc(-c2ccccn2)nc2c(=O)n(C)c(=O)nc1-2	18	-10	.	12	34*	33*
CN1CCN(Cc2c(O)ccc3c4c(c(=O)oc23)CCCC4)CC1	.	-17	.	11	.	.
CCn1c(N)nc2c1c(=O)n(C)c(=O)n2C	3	29	-3	9	-2	.
CC1(C)C=Cc2c(c3c(c4c(=O)c(-c5ccc(O)cc5)coc24)OC(C)(C)CC3)O1	19	60	-27	13	-1	.	EP2 cAMP induct=i
Cc1cc(Nc2ccccc2)nc(NCc2ccccc2)n1	2	19	-36	6	1	.
CC(C)(C)C(=O)NC1CCN(CC(=O)Nc2ccc(Cl)cc2)CC1	.	3	.	12	.	.
CN(C)S(=O)(=O)c1cccc(NC(=S)N/N=C/c2ccc(O)c(O)c2O)c1	91*	-34	.	9	16*	20*	Hck Nef conf=+
CCCN(C(=O)c1ccc(C(C)(C)C)cc1)c1nnc(-c2cc(OC)cc(OC)c2)s1	.	7	.	9	.	.
CCc1nnc(NC(=O)c2sc3nc4c(C)cccc4cc3c2N)s1	.	-41	.	17	.	.
CC(C)Nc1ccc(Nc2ccnc3cc4ccccc4cc23)cc1	69*	-35	.	12	29*	33*	Hck Nef conf=+
O=C1CCN2C=Nc3cccc4ccc1c2c34	-6	-7	-10	11	26*	9
CCCC(c1nnnn1Cc1ccco1)N(Cc1cccs1)Cc1cc2cc(C)ccc2[nH]c1=O (stereo unspecified)	.	30	.	9	.	.
CCOC(=O)c1ccc(NC(=O)c2cccc(S(=O)(=O)N3CCOCC3)c2)cc1	2	-11	5	21	-2	.
Cc1ccc2nc(NC(=O)c3ccc4ncsc4c3)sc2c1	14	-26	14	16	1	.
CCn1nc(C)c(NC(=O)c2ccc(Cl)cc2)c1C	19	4	8	2	-2	.
COC(=O)c1cc2occc2n1Cc1nc(-c2ccccc2Cl)oc1C	-3	49	-10	11	4	.
CCOC(=O)CSc1nc(CC)nc2ccccc12	0	38	9	9	2	.
SMILES	Hck Nef HTS	EP2 modulator	Arbovirus inh	EP2 antag	p97 inhibitor	p97 confirm	others
N#Cc1c(-c2cccs2)nc(SCc2ccc(Cl)cc2)[nH]c1=O	69*	75*	7	19	-1	.	EP2 cAMP induct=i;Hck Nef conf=+
COc1ccc(/C=N/NC(=O)c2cc(O)c(O)c(O)c2)cc1Cn1cc([N+](=O)[O-])cn1	50*	-13	-12	11	17*	31*	Hck Nef conf=i
CCOc1ccc(-c2cc(N3C(=O)Nc4ccccc4N3O)n[nH]2)cc1	19	12	10	1	17*	8
O=C(CSc1nnnn1-c1ccc2c(c1)OCO2)NCc1ccco1	.	-40	.	13	.	.
COC(=O)c1c(NC(=O)c2ccccc2N(C)S(=O)(=O)c2ccccc2)sc2c1CCCC2	0	54	-21	0	-4	.	EP2 cAMP induct=i
Cc1noc(C)c1CSc1nc2ccccc2c(=O)n1-c1ccc(Cl)cc1	2	71*	-2	8	5	.	EP2 cAMP induct=+
COc1cc2nc(N3CCN(C(=O)C4CCCO4)CC3)nc(N)c2cc1OC (stereo unspecified)	1	6	-7	18	-4	.	EP2 cAMP induct=i
Cc1nnc(N/N=C\c2ccc(-c3ccccc3[N+](=O)[O-])o2)n1N	10	9	-6	6	17*	6
Cc1cc(/C=C(/C#N)c2nc3ccccc3[nH]2)c(C)n1-c1ccccc1C(=O)O	-21	-6	12	7	8	.
OC(CN1CCC(O)(c2ccccc2F)CC1)c1ccc2ccccc2c1 (stereo unspecified)	.	-69	.	7	.	.
Cc1ccc(N=Cc2cc(Cc3ccccc3Cl)cc([N+](=O)[O-])c2O)c(O)c1	56*	68*	-6	10	4	.	EP2 cAMP induct=i;Hck Nef conf=i
Cn1c(=O)c2c(nc(SCC(=O)c3cccs3)n2Cc2ccc(F)cc2)n(C)c1=O	3	75*	0	33	4	.	EP2 cAMP induct=i
O=C(O)c1cccc(NN=C2c3ccccc3-c3ccccc32)c1	-3	75*	69*	3	38*	45*	EP2 cAMP induct=i
Cc1cccc(OCc2n[nH]c(=S)n2Cc2ccccc2)c1	28	51	3	2	-1	.	EP2 cAMP induct=i
O=C(O)C1C2C=CC(C3CC23)C1C(=O)O (stereo unspecified)	2	-2	-2	6	1	.
COCCCN1C(=O)C(=O)/C(=C(/O)c2ccc(OC)cc2C)C1c1cccnc1 (stereo unspecified)	-1	30	0	5	5	.
O=C(Nc1cccc(NC(=O)c2ccco2)c1)c1ccc2c(c1)OCO2	6	0	0	8	-1	.
Cc1ccc(-c2csc(Nc3ccc(C(=O)O)cc3)[n+]2Cc2ccccc2)cc1	85*	76*	0	4	1	.	EP2 cAMP induct=+;Hck Nef conf=+
Nc1c(C(=O)NCc2ccco2)c2nc3ccccc3nc2n1CCc1ccccc1	44	68*	1	10	18*	7	EP2 cAMP induct=i
CC(=O)Nc1sc(N/N=C\c2ccc(O)cc2)nc1-c1cccs1	60*	-76	.	5	16*	23*	Hck Nef conf=i
CSc1nc2c(c(=O)[nH]1)CCCC2	-20	0	-2	13	-4	.
